Candida biofilm = kills Candida albicans biofilms; C. albicans biofilm + clotrimazole, Alamar Blue; inhibition, % at 6 µM; AID 834; 0.14% of 85,000 active;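 active means inhibition above 20%; inactive means inhibition below 20%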;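 further: preformed 24 hr biofilms exposed to compound for 48 hr; 0% = biofilm without compound and 100% = blank killed by clotrimazole plus chlorhexidine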
PLK1 PBD inh = inhibitors of human Plk1 polo box domain binding | inhibition, %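 (tested at about 20 µM)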 | P53350 | 0.13% of 97,000 active | Plk1 PBD phosphopeptide binding, fluorescence polarization; in the data active means inhibition above about 34%, passing the limit was not always enough
Target sequence (P53350 whole entry, looked up, the tested form may be a part): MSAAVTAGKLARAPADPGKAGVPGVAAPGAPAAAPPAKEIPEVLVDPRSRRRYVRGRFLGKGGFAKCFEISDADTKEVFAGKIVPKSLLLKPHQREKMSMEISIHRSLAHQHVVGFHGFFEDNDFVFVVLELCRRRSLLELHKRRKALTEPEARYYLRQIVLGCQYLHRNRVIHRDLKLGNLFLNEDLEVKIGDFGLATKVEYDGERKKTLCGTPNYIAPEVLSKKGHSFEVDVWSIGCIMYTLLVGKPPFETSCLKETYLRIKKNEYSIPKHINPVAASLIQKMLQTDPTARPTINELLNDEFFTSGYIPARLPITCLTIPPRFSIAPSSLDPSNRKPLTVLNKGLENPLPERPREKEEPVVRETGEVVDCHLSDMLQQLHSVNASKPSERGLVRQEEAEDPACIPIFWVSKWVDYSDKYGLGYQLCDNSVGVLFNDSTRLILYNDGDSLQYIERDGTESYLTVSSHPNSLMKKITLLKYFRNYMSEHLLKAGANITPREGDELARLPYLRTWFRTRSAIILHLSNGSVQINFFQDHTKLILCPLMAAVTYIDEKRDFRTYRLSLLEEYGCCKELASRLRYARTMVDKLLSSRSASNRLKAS
PLK1 inh = blocks human PLK1 kinase activity. P53350. recombinant PLK1 kinase, TR-FRET peptide phosphorylation. inhibition, % at 10 µM. 0.53% of 97,000 active. AID 619;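 active means inhibition of 50% or more in the single-concentration screen; inactive means inhibition below 50%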;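 further: 0% = DMSO max control and 100% = H-89 dihydrochloride min control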
Mac1 fbg inh = inhibitors of human CD11b/CD18 binding to fibrinogen; P05107+P11215; K562 CD11b/CD18 adhesion to fibrinogen, ATPlite luminescence; Mn2+ added to activate the integrin; AID 1497; inhibition, % at 10 µM; 0.54% of 93,000 active;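 active means primary inhibition of 50% or more at 10 µM, then 40% or more on retest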
CD11b adhes enh = increases human CD11b/CD18 adhesion to fibrinogen; K562 CD11b/CD18 adhesion to fibrinogen, ATPlite luminescence; AID 1499; activation, % at 10 µM; 0.07% of 93,000 active; P05107+P11215;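 active means 10 µM primary screen giving 50% or more activity, confirmed by 40% or more on retest at that dose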
PLK1 inh conf = confirmation of human PLK1 kinase inhibitors; shares compounds with PLK1 inh; recombinant PLK1 kinase, TR-FRET peptide phosphorylation; inhibition, % at 10 µM; 20% of 210 active; AID 744;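 active means inhibition at or above 50% in each of two repeat confirmation tests; inconclusive means one repeat below 50% inhibition, the other above; inactive means both repeats at or below 50% inhibition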;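 further: 0% = DMSO max control and 100% = H-89 kinase-blocked min control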
TR-FRET interf = Plk1 assay compound interference counter-screen hit; 210 tested, under 10 active; AID 756; inhibition (interference), % at 10 µM; shares compounds with PLK1 inh; Plk1 TR-FRET assay interference, compound added post-reaction;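 active means both duplicate runs show 50% or greater inhibition; inconclusive means only one duplicate run shows over 50% inhibition; inactive means both runs show under 50% inhibition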;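 further: 0% = DMSO max control and 100% = H-89 min control inhibited reaction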
PBD redox DR = generates H2O2 by redox cycling, flagging false Plk1 PBD hits | redox cycling H2O2 generation, DTT, counter-screen | EC50, µM | shares compounds with PLK1 PBD inh | 120 tested, under 10 active; call rule not given here
Active calls of the source: *; ? = inconclusive; . = no result given. Most compounds without a hit are left out; they make up all but 1.1% or so of the library.

SMILES | Candida biofilm | PLK1 PBD inh | PLK1 inh | Mac1 fbg inh | CD11b adhes enh | PLK1 inh conf | TR-FRET interf | others
CCCc1nc(N2CCOCC2)c2sc(=S)n(-c3ccccc3)c2n1 | . | -10 | -23 | -9 | -2 | . | .
CCSc1nnc(NC(=O)C(C)C)s1 | -5 | 7 | 71* | -14 | 2 | -2 | -52
Cc1ccc(N=Nc2c(N)[nH]n3c(=O)c4c(nc23)CCCC4)cc1 | . | 1 | -6 | . | . | . | .
COc1ccc(-c2cn3c(C)c(C(=O)Nc4ccncc4)sc3n2)cc1 | 3 | -3 | 8 | 8 | 1 | . | .
COc1ccc(OCc2nnc3n2N=C(c2ccc(OC)cc2)CS3)cc1 | 4 | -21 | 83* | -7 | 6 | -2 | -49
O=C(CN1CCSC1=NCc1ccccc1)c1ccccc1 | . | . | . | 2 | 0 | . | .
CC(=O)N1CCc2cc(C(=O)CN3CCN(c4cccc(Cl)c4)CC3)ccc21 | 3 | -13 | -8 | 46 | -3 | . | .
NC(=O)c1ccc(C(F)(F)F)n(Cc2cccc(Cl)c2)c1=O | . | 24 | 75* | -8 | 0 | 62* | -56
COc1cccc2[nH]c3c(N4CCN(Cc5ccc6c(c5)OCO6)CC4)ncnc3c12 | -11 | -45 | 41 | 8 | 2 | . | .
O=C(CSCc1ccc(Br)cc1)N1CCOCC1 | 1 | 4 | 1 | . | -6 | . | .
O=C(COC(=O)COc1ccccc1)NC1CCCc2ccccc21 (stereo not given) | . | . | . | -2 | 6 | . | .
CCn1ccc(C(=O)Nc2ccc(Cl)cn2)n1 | 8 | 2 | 71* | -6 | 0 | -8 | -57
CC(C)N(Cc1cc2ccccc2[nH]c1=O)C(=O)c1cccnc1 | -3 | 35* | -9 | -6 | -4 | . | . | PBD redox DR=>50
O=C(O)CCc1ccc(-c2cccs2)n1-c1ccc(C(=O)O)cc1 | 5 | -24 | 96* | -3 | 1 | 1 | -46
Cc1nc2nc(NCc3cccs3)nn2c(C)c1Cl | 3 | -12 | -4 | -6 | 6 | . | .
O=C(O)C1CCCCC1C(=O)Nc1ccc2c(c1)OCCO2 (stereo not given) | . | 52* | -8 | 1 | -4 | . | . | PBD redox DR=>50
COc1ccc(/C=C/C(=O)c2ccc(NC(=O)c3cccs3)cc2)cc1OC | . | 13 | -11 | 13 | 23 | . | .
CCn1c(=O)cc(SCC(=O)Nc2ccc3c(c2)OCO3)c2ccccc21 | 3 | 17 | -7 | -12 | 4 | . | .
COc1ccc(OCCOCCN2CCOCC2)cc1 | 3 | 8 | 0 | -10 | -3 | . | .
CCOc1ccc(CSC2=NCCN2)cc1Cl | 3 | -45 | 4 | . | . | . | .
O=C(/C=C/c1c[nH]c2ccccc12)c1cccc2ccccc12 | . | . | . | 34 | -1 | . | .
O=C1NC(=Nc2cccc(Cl)c2)SC1Cc1cccc(Cl)c1Cl (stereo not given) | . | 2 | -10 | -9 | 5 | . | .
COCCn1c(SC)nnc1-c1c[nH]c2ccccc12 | 0 | -16 | 73* | -13 | 2 | -11 | -58
COc1cc(/C=C(/C#N)c2nc3ccccc3[nH]2)ccc1OCC(=O)Nc1ccccc1C(C)C | . | -28 | -13 | . | . | . | .
CN(c1ncc(C(F)(F)F)cc1Cl)n1cc(C(N)=O)c2ccccc2c1=O | 1 | 7 | -11 | -10 | -5 | . | .
SMILES | Candida biofilm | PLK1 PBD inh | PLK1 inh | Mac1 fbg inh | CD11b adhes enh | PLK1 inh conf | TR-FRET interf | others
CCCSc1nnc2c(n1)OC(c1cccn1C)N(C(C)=O)c1ccccc1-2 (stereo not given) | . | 0 | 7 | -14 | 4 | . | .
COc1ccc(OCc2nnc3n2N=C(c2ccc(C)cc2)CS3)cc1 | 14 | -40 | 72* | 0 | 0 | -4 | -53
COC(=O)CNC(=O)C12CC3(C)CC(C)(CC(C)(C3)C1)C2 | 6 | 33* | -9 | 1 | 0 | . | . | PBD redox DR=>50
CCOC(=O)C1=C(CSc2nc3c(cc2C#N)CN(C)CC3)OC(N)=C(C#N)C1c1ccc(Cl)cc1 (stereo not given) | 13 | -23 | 116* | -15 | 40 | 1 | -54
O=C1Nc2ccc([N+](=O)[O-])cc2C1(O)N1CCCCC1 (stereo not given) | . | 57* | -14 | -10 | -2 | . | . | PBD redox DR=>50
O=C(Nc1cc(Cl)cc(Cl)c1)c1cnn2cccnc12 | -1 | 3 | 16 | 0 | 38 | . | .
Cc1ccc(CNC(=O)COc2ccc(C(=O)c3ccc(F)cc3)cc2)cc1 | . | . | . | 4 | 1 | . | .
Nc1nc2ccc([N+](=O)[O-])c(N)c2s1 | . | 14 | 76* | . | . | 75* | -46
COc1cccc(-c2nc(CS(=O)CC(=O)NCc3ccc4c(c3)OCO4)c(C)o2)c1 (stereo not given) | 1 | -48 | 75* | 4 | 0 | -5 | -57
Cc1cccc(N2CCN(C3=NC(=O)C(Cc4ccccc4)S3)CC2)c1 (stereo not given) | . | . | . | -10 | -3 | . | .
Cc1ccc(N(CC(=O)Nc2ccc(C)cc2C)S(=O)(=O)N2CCCC2)cc1 | 4 | 5 | 88* | 34 | 2 | -9 | -49
O=C(NC1CCCCC1)C(c1cccnc1)N(CCc1ccccc1)C(=O)Cc1cccs1 (stereo not given) | . | . | . | -8 | 0 | . | .
CCc1nc(SCC(=O)Nc2sc(C)c(C)c2C(=O)OC)c2ccccc2n1 | . | -38 | -10 | -12 | -2 | . | .
O=C(COC(=O)c1ccncc1)Nc1cc(Cl)c(Cl)cc1Cl | 0 | 16 | 13 | . | . | . | .
CCOC(=O)COc1ccc(S(=O)(=O)NCc2ccncc2)cc1 | 8 | 8 | -4 | 80 | -9 | . | .
CC(C)n1nc(C(=O)OCn2nnc3ccccc3c2=O)c2ccccc2c1=O | . | . | . | -6 | 1 | . | .
CCCN1CNC(=S)N(c2ccccc2OCC)C1 | . | . | . | 4 | 0 | . | .
CCNC(=O)NC(=O)C(C)OC(=O)c1cccnc1SC (stereo not given) | -3 | 51* | -3 | . | . | . | . | PBD redox DR=>50
CC1CCN(c2ccccc2N)CC1 | 5 | 2 | -10 | 9 | -1 | . | .
CCn1cnc2sc(C(=O)N3CCN(c4ccc(OC)cc4)CC3)c(C)c2c1=O | 2 | 45* | -5 | . | . | . | . | PBD redox DR=>50
Cn1cc(SCC(=O)Nc2ccc3c(c2)OCCO3)c2ccccc21 | 5 | 44* | 4 | 0 | -3 | . | . | PBD redox DR=>50
O=C(NCc1ccc2c(c1)OCO2)Oc1ccccc1 | -2 | 18 | 83* | -6 | -2 | -1 | -53
O=C(CSc1n[nH]c(-c2ccc(Cl)cc2Cl)n1)Nc1ccccn1 | . | -4 | 78* | 10 | 0 | 74* | -53
Cc1cc(C(=O)N/N=C/c2cccc(Cl)c2Cl)no1 | . | -2 | 88* | -7 | -7 | -8 | -49
OCC(CO)(CO)N=Cc1cc(Br)ccc1O | 6 | 47* | -7 | 1 | 29 | . | . | PBD redox DR=>50
Cc1[nH]nc2c1C1(CCN(Cc3ccccc3)CC1)C(C#N)=C(N)O2 | -2 | 0 | 72* | 8 | 2 | 70* | -47
N#Cc1c(N)c(C#N)c(-c2ccc3c(c2)OCO3)c2c1CCCC2 | 1 | . | . | -4 | 2 | . | .
CCCCCCc1nc2ccccc2c(=O)n1NC(=O)c1c(O)c2cccc3c2n(c1=O)CC3 | -3 | 17 | -6 | . | . | . | .
CCCCCC(C)n1[nH]c(=O)c2c(C)cc(C)nc21 (stereo not given) | 4 | 12 | 86* | 13 | -1 | 2 | -48

Compound activity as filed in PubChem BioAssay.
